Data reported in PubChem BioAssay AID651820 (National Center for Advancing Translational Sciences (NCATS), 2012).
The campaign covered roughly 340,000 compounds. About 12,000 (3.5%) were called active. Where a call stands in place of a potency, no number is given. About 18% were inconclusive and are not listed. Only a selection was taken, and actives are over-represented in it overall. Unmarked numbers belong to inactive results. Calls come from the whole dose curve; as a rule, active = well fitted inhibition curve with a large enough effect; inconclusive = small, poorly fitted or top-dose-only effect, or another doubt; inactive = no such curve, though single readings can be large or run the other way.

Assay: qHTS Assay for Inhibitors of Hepatitis C Virus (HCV)
Conditions: Huh7.5.1 HCVcc-Cre infection, luciferase reporter, 44 h; series mostly up to 41.8 µM
Procedure, shortened: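 Whole-lifecycle infectious HCVcc-Cre system; cells 1,000/well, compound then virus (~0.5 moi) added 4 h after plating, 44 h culture. Luciferase read 15 sec following 15 min substrate incubation, room temp.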
Potency is the fitted concentration of half-maximal effect.

Structure (SMILES) | Potency | activity change, negative = inhibition
O=C1COc2c1ccc(O)c2O | inactive | –
COc1ccccc1CNC(=O)c1ccc(N(C)S(=O)(=O)c2ccc(C)cc2)cc1 | inactive | –
COc1cc(C(=O)Nn2c(CC(C)C)nc3ccccc3c2=O)cc(OC)c1OC | inactive | –
CS(=O)(=O)N(CC(O)Cn1c2ccccc2c2ccccc21)c1cccc2ccccc12 (centres undefined) | 11.2 µM (active) | –
COc1ccc(/C=C/C(=O)c2ccc(OC)cc2O)cc1 | – | 1.23% [at 8.37 µM]
CCC(=O)N1c2ccc(S(=O)(=O)NCc3ccco3)cc2CC1C (centres undefined) | inactive | –
COc1ccc(NC(=O)c2cccc(Cl)c2)c[n+]1[O-] | 3.16 µM (active) | –
COc1ccc(-c2csc(NC(=O)c3ccc(N4C(=O)CCC4=O)cc3)n2)cc1OC | inactive | –
O=C(NCCS(=O)(=O)NCc1ccc(F)cc1)c1ccccc1 | – | -2.73% [at 8.37 µM]
CC(OC(=O)/C=C/c1ccccc1)C(=O)Nc1ccc(C(N)=O)cc1 (centres undefined) | inactive | –
O=S(=O)(c1ccccc1)N1CCC(c2ccccc2)CC1 | inactive | –
CCCCn1c(N)c(N(CCC(C)C)C(=O)CC2OC(=O)c3ccccc32)c(=O)[nH]c1=O (centres undefined) | inactive | –
Cc1ccc(CSc2ccc(S(=O)(=O)N3CCCCC3)cn2)cc1 | inactive | –
O=C(COC(=O)Cn1[nH]c(=O)c2ccccc2c1=O)Nc1ncc(Cl)cc1Cl | inactive | –
CCOc1ccc2nc(NC(=O)CSc3nc4c(c(=O)n(C)c(=O)n4C)n3CC)sc2c1 | 3.98 µM (active) | –
COc1ccc(-c2c(C#Cc3ccsc3)c3cc(-c4ccc(CN5CCOCC5)cc4)ccc3n2C)cc1 | inactive | –
CCCSc1nc2sc3c(c2c(=O)n1-c1ccc(OC)cc1)CCN(C)C3 | 11.2 µM (active) | –
Cc1ccc(C(=O)Nc2ncccc2C)cc1S(=O)(=O)N1CCOCC1 | inactive | –
COc1cc2c3c(c1)/C(=C1/SC(=S)NC1=O)C(=O)N3C(C)(C)C=C2C | 25.1 µM (active) | –
CC/C(=N\NC(=S)NC(C)C)c1ccc(OC(F)F)cc1 | 10 µM (active) | –
COc1cc(OC)c(C(=O)NNC(=O)c2ccc(NS(=O)(=O)c3cccs3)cc2)cc1OC | inactive | –
O=C(Nc1ccc2nc3n(c(=O)c2c1)CCCCC3)c1ccccc1Cl | inactive | –

Structure (SMILES) | Potency | activity change, negative = inhibition
O=C(O)CN1CCN(C(c2ccccc2)c2ccccc2)CC1 | inactive | –
CC(C)(C)c1nc(NCC2CCCO2)c2nnn(Cc3ccccc3)c2n1 (centres undefined) | inactive | –
COc1ccc2c(c1)C(=O)CC(c1ccccc1)O2 (centres undefined) | inactive | –
CCCCn1c(SCc2ncc(-c3ccccc3)o2)nc2cc(S(N)(=O)=O)ccc21 | 6.31 µM (active) | –
COc1cccc(C(O)c2nc3ccccc3n2C)c1 (centres undefined) | inactive | –
COc1ccc(Cl)cc1NC(=O)CN(C)C(=O)c1ccc2n[nH]nc2c1 | inactive | –
CCOc1ncccc1C(=O)OCC(=O)c1c[nH]c2ccccc12 | inactive | –
Cc1cccc(OCC(O)Cn2c(=N)n(CCN3CCOCC3)c3ccccc32)c1 (centres undefined) | inactive | –
CN(C)S(=O)(=O)c1ccc(C(=O)NCC(C)(C)N2CCOCC2)cc1 | inactive | –
CS(=O)(=O)c1ccc(C(=O)OCC(=O)NNC(=O)COc2ccc(Cl)cc2)cc1 | inactive | –
Cc1ccc(C)c(N2CCN(C(=O)CCCCCn3c(=S)[nH]c4ccc(N5CCOCC5)cc4c3=O)CC2)c1 | 2.82 µM (active) | –
Cc1cc(C)cc(NC(=O)CN2C(=O)c3ccccc3C2=O)c1 | inactive | –
O=C(OCC(=O)N1CCN(C(=O)c2ccco2)CC1)c1ccc(Cl)c(Cl)c1 | inactive | –
COc1ccc(C2=NS(=O)(=O)N(C)C(C(=O)NC(C)c3ccccc3)=C2)cc1 (centres undefined) | inactive | –
Cc1ccc(-c2cc(=O)[nH]c(NCc3ccccc3)n2)cc1 | inactive | –
COc1ccc(CCNC(=O)COC(=O)c2cc(=O)c3ccccc3o2)cc1 | inactive | –
COc1ccccc1-n1cnc2cc(C(=O)NCC3CCCO3)ccc21 (centres undefined) | inactive | –
COc1ccc(C(=O)NCc2ccccc2C)cc1S(=O)(=O)NC1CCCC1 | inactive | –
CN(C)c1ccc(/C=N\S(=O)(=O)c2ccccc2)cc1 | inactive | –
O=C1OC[C@@H]2CCCN2C(=O)[C@H](CC(=O)N(CCO)Cc2ccccc2)C/C=C\CC[C@@H]1Cc1ccc(F)cc1 | inactive | –
CNC(=O)NC(=O)C(C)N1CCN(C/C=C/c2ccccc2)CC1 (centres undefined) | inactive | –
CN1CCc2ccccc2C1Cc1ccccc1NC(=O)c1sc2ccccc2c1Cl (centres undefined) | 14.1 µM (active) | –

Structure (SMILES) | Potency | activity change, negative = inhibition
CCOc1cc(N2CCOCC2)c(OCC)cc1NC(=O)COC(=O)[C@H](Cc1c[nH]c2ccccc12)NC(C)=O | inactive | –
CC(C)OCCCNc1ncnc2c1[nH]c1ccc(F)cc12 | 12.6 µM (active) | –
O=C(C[C@H]1C[C@H](C(=O)N2CCOCC2)[C@@]2(CCC3CCCC3)c3[nH]c4ccc(Cl)cc4c3CCN2C1=O)NCc1ccco1 | inactive | –
O=C(COC(=O)c1ccc(O)cc1O)NNC(=O)c1cccs1 | inactive | –
COc1ccc(-c2n[nH]c(C)c2-c2ccc(OC)c(OC)c2)c(O)c1 | 11.2 µM (active) | –
CCCCOc1ccc(C(=O)NCC(=O)OCC(=O)c2c(N)n(C)c(=O)n(C)c2=O)cc1 | inactive | –
O=C(N/N=C/c1ccoc1)c1ccc(Cl)cc1Cl | inactive | –
CC(=O)Nc1cccc(Nc2nc(-c3cccs3)nc3ccccc23)c1 | 11.2 µM (active) | –
O=C(Nc1ccon1)c1cccc(Cl)c1 | inactive | –
Cc1ccccc1NC(=S)NNC(=O)c1cccc(Br)c1 | inactive | –
CC(C)(C)NS(=O)(=O)NC(=O)C1=C(N2CCCC2)COC1=O | inactive | –
COc1ccc(COC(=O)c2n[nH]c3ccccc23)cc1F | inactive | –
COc1cc(NC(=O)C2=CC(c3ccco3)=NS(=O)(=O)N2C)cc(OC)c1OC | inactive | –
c1ccc(Cc2cc[n+](Cc3ccccc3)cc2)cc1 | inactive | –
CC(OC(=O)c1ccc([N+](=O)[O-])cc1)C(=O)NCC1CCCCC1 (centres undefined) | inactive | –
COc1ccc(S(=O)(=O)NC(C)C)cc1C(=O)NC1CCCCC1 | inactive | –
Cc1ccc(NC(=O)CSCC(=O)Nc2sccc2C#N)cc1 | inactive | –
CCOc1ccc(-n2c(O)c(/C=N/Nc3nnc(C)c(=O)[nH]3)c3ccccc3c2=O)cc1 | inactive | –
CC(C)=C(NC(=O)c1ccccc1)C(=O)N/N=C(\C)c1ccccc1O | inactive | –
O=c1c(Cl)c(NC2CC2)cnn1-c1ccccc1 | inactive | –
